Results taken from PubChem BioAssay (Tox21).
Inconclusive results are not listed. Where a call stands in place of a potency, no number is given. A structure can be active in one record and inactive in another. Active and inactive are the calls of the source. Unless noted, calls follow the shape of the dose curve; as a rule, active = well fitted curve in the direction sought with a large enough effect in the repeat runs; inconclusive = weak or mixed curves; inactive = no such curve, though single readings can be large; an effect the other way counts as inactive or inconclusive.

Assays:
[1] = target: Peroxisome proliferator-activated receptor delta (Homo sapiens) (UniProt Q03181); assay: qHTS assay to identify small molecule agonists of the peroxisome proliferator-activated receptor delta (PPARd) signaling pathway (AID 743212; calls by dose curve)
Peroxisome proliferator-activated receptor delta (Homo sapiens), sequence (Q03181 whole entry, looked up): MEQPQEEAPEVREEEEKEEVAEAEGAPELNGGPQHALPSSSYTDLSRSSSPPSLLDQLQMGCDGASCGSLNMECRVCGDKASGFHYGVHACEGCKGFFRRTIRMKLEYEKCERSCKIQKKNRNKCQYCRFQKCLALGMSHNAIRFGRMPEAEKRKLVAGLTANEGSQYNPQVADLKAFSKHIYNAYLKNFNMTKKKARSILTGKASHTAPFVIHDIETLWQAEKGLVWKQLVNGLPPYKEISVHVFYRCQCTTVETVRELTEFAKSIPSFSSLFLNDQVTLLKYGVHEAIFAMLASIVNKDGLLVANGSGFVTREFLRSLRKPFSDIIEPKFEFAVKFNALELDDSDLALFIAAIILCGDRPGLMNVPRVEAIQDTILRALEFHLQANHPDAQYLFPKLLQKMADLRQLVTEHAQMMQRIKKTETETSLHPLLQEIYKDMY
How it was run: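 Quantitative high-throughput agonist screen in a HEK293H beta-lactamase reporter line under UAS control. Compounds in DMSO, at 37 C. Fluorescence read after 2 h with FRET substrate at room temperature.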

[2] = qHTS assay to identify small molecule antagonists of the peroxisome proliferator-activated receptor delta (PPARd) signaling pathway - cell viability counter screen (AID 743213); also: nearly all actives have a fitted effect of over 50% in size
How it was run: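 Luminescence from CellTiter-Glo, added after the bla read and incubated 30 min at room temperature, gives viability of HEK293H PPARd-bla cells exposed to compounds for 17 h at 37 C with 300 nM L165041.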

[3] = target: Peroxisome proliferator-activated receptor delta (Homo sapiens) (UniProt Q03181); assay: qHTS assay to identify small molecule antagonists of the peroxisome proliferator-activated receptor delta (PPARd) signaling pathway (AID 743215; active = well fitted inhibition curve with a large enough effect in the signal ratio in the repeat runs, not every such curve was filed as active; the % refers to the signal ratio;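 also: cells stimulated with agonist L165041 at 300 nM final during compound exposure; series mostly up to about 62 µM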)
How it was run: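 Read-out is beta-lactamase FRET fluorescence, measured 2 h after substrate addition at room temperature. Beforehand, UAS-bla HEK293H cells carrying the PPARd reporter were exposed to compounds with L165041 at 300 nM final for 17 h at 37 C.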

[4] = target: Bile acid receptor (Homo sapiens) (UniProt Q96RI1); assay: qHTS assay to identify small molecule agonists of the farnesoid-X-receptor (FXR) signaling pathway (AID 743220; active = well fitted activation curve with a large enough effect in the signal ratio in the repeat runs, not every such curve was filed as active; the % refers to the signal ratio)
Bile acid receptor (Homo sapiens), sequence (Q96RI1 whole entry, looked up): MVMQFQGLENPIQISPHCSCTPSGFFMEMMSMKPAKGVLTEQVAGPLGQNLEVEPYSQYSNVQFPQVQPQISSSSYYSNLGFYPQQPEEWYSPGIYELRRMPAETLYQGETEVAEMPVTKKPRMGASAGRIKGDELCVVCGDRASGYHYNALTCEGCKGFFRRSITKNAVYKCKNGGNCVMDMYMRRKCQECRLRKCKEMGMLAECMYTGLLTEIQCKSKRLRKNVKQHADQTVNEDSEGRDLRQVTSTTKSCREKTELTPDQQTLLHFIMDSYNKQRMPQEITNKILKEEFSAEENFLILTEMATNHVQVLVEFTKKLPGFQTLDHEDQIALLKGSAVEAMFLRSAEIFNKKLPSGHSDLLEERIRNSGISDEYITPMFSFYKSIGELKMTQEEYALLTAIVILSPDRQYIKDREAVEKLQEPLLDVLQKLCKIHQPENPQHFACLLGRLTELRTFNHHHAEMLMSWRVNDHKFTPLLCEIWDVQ
How it was run: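 Beta-lactamase reporter under UAS control in GeneBLAzer FXR HEK 293T cells (5000/well) measured with LiveBLAzer FRET substrate after 2 h at room temperature. Compound exposure lasted 16 h at 37C.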

[5] = qHTS assay to identify small molecule antagonists of the farnesoid-X-receptor (FXR) signaling pathway - cell viability counter screen (AID 743221; active = well fitted cell-killing curve with a large enough effect in the repeat runs, not every such curve was filed as active; also: nearly all actives have a fitted effect of over 50% in size)
How it was run: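 GeneBLAzer FXR-UAS-bla HEK 293T cells, compound plus chenodeoxycholic acid (50 uM final), 16 h at 37 C. CellTiter-Glo added to the same wells after the beta-lactamase read; luminescence read after 30 min at room temperature as viability.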

[6] = qHTS assay to identify small molecule agonists of the vitamin D receptor (VDR) signaling pathway - cell viability counter screen (AID 743224); also: series mostly up to about 63 µM; nearly all actives have a fitted effect of over 50% in size
How it was run: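 Luminescence from CellTiter-Glo, read after 30 min at room temperature, reports viability of VDR-bla cells treated with compounds for 16 h at 37C in the wells used for the beta-lactamase FRET read.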

[7] = qHTS assay to identify small molecule antagonists of the vitamin D receptor (VDR) signaling pathway - cell viability counter screen (AID 743225); also: nearly all actives have a fitted effect of over 50% in size
How it was run: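 VDR-UAS-bla HEK 293T cells were plated and incubated 4 h at 37C, then dosed with compound plus 3 nM (final) 1-alpha,25-dihydroxyvitamin D3 for 16 h. After the 2 h beta-lactamase read, viability in the same wells was read as CellTiter-Glo luminescence after 30 min at room temperature.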

[8] = qHTS assay to identify small molecule agonists of the NFkB signaling pathway (AID 1159509; active = well fitted curve in the direction sought with a large enough effect in the signal ratio in the repeat runs, not every such curve was filed as active; the % refers to the signal ratio; also: series mostly up to about 61 µM)
How it was run: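 After overnight attachment, reporter cells received test compounds, DMSO or positive controls and were incubated 5 hr at 37 C. FRET substrate was then added for 1.5 hr at room temperature before dual-emission fluorescence reading.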

[9] = qHTS assay to identify small molecule agonists of the NFkB signaling pathway - cell viability counter screen (AID 1159515; calls by dose curve; also: series mostly up to about 61 µM; nearly all actives have a fitted effect of over 55% in size)
How it was run: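 Luminescence from CellTiter-Glo (30 min, room temperature) gives viability, measured in the same wells as the beta-lactamase reporter read. Cells were NFkB-bla ME-180, 2,000 per well, treated 5 hr with compounds.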

[10] = qHTS assay to identify small molecule agonists of the endoplasmic reticulum stress response signaling pathway - cell viability counter screen (AID 1159517; calls by dose curve; also: nearly all actives have a fitted effect of over 50% in size; also: potency is read from the fitted curve at half-maximal effect)
How it was run: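 Counter-screen wells were identical to the reporter wells. Cells were plated at 1,500 per well and dosed for 5 hr, then read for luminescence 30 min after CellTiter-Glo addition.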

[11] = qHTS assay to identify small molecule antagonists of the retinoid-related orphan receptor gamma (ROR-gamma) signaling pathway - cell viability counter screen (AID 1159520); also: nearly all actives have a fitted effect of over 50% in size; also: potency is read from the fitted curve at half-maximal effect
How it was run: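 Tet-on ROR gamma CHO cells were given compounds for 2 hr, then doxycycline hyclate at 1 uM final, and incubated 16 hr at 37 C. Viability was measured as ATP content by CellTiter-Glo luminescence.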

[12] = target: Nuclear receptor ROR-gamma (Homo sapiens) (UniProt P51449); assay: qHTS assay to identify small molecule antagonists of the retinoid-related orphan receptor gamma (ROR-gamma) signaling pathway (AID 1159521; also: nearly all actives have a fitted effect of over 50% in size; also: potency is read from the fitted curve at half-maximal effect)
How it was run: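 Tet-on ROR-gamma CHO cells with ROR response element-luciferase reporter; compounds added 2 hr before 1 uM doxycycline induction, then 16 hr at 37 C. Antagonism scored as decreased ONE-Glo luminescence.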

[13] = qHTS assay to identify small molecule agonists of the AP-1 signaling pathway - cell viability counter screen (AID 1159525; calls by dose curve; also: nearly all actives have a fitted effect of over 55% in size)
How it was run: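 AP-1-bla ME-180 cells in Opti-MEM with 0.5% dialyzed FBS, compound exposure 5 h at 37 C in 15-point titration. Viability read in the same wells as ATP content by CellTiter-Glo luminescence, normalised to tetra-n-octylammonium bromide and DMSO controls.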

[14] = qHTS assay to identify small molecule agonists of the AP-1 signaling pathway (AID 1159526; calls by dose curve)
[15] = qHTS assay to identify small molecule agonists of the peroxisome proliferator-activated receptor delta (PPARd) signaling pathway - cell viability counter screen (AID 743211); also: nearly all actives have a fitted effect of over 55% in size
How it was run: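 PPARd-bla HEK293H cells (3000/well) were pre-incubated 5 h at 37 C, then exposed to compound for 17 h at 37 C. After 2 h with LiveBLAzer substrate, CellTiter-Glo was added to the same wells; luminescence read after 30 min at room temperature.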

[16] = target: Bile acid receptor (Homo sapiens) (UniProt Q96RI1); assay: qHTS assay to identify small molecule antagonists of the farnesoid-X-receptor (FXR) signaling pathway (AID 743217; active = well fitted inhibition curve with a large enough effect in the signal ratio in the repeat runs, not every such curve was filed as active; the % refers to the signal ratio)
How it was run: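 HEK 293T FXR-UAS-bla, 5000 cells/well; compound + CDCA 50 uM final; 16 h, 37 °C; B/G FRET substrate 2 h RT; fluorescence.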

[17] = qHTS assay to identify small molecule agonists of the farnesoid-X-receptor (FXR) signaling pathway - cell viability counter screen (AID 743218); also: nearly all actives have a fitted effect of over 45% in size
How it was run: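 HEK 293T FXR-bla cells; 5 h pre-incubation, 16 h compound exposure at 37 C; LiveBLAzer substrate 2 h RT, then CellTiter-Glo 30 min RT, luminescence.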

[18] = target: Vitamin D3 receptor (Homo sapiens) (UniProt P11473); assay: qHTS assay to identify small molecule agonists of the vitamin D receptor (VDR) signaling pathway (AID 743222; calls by dose curve)
Vitamin D3 receptor (Homo sapiens), sequence (P11473 whole entry, looked up): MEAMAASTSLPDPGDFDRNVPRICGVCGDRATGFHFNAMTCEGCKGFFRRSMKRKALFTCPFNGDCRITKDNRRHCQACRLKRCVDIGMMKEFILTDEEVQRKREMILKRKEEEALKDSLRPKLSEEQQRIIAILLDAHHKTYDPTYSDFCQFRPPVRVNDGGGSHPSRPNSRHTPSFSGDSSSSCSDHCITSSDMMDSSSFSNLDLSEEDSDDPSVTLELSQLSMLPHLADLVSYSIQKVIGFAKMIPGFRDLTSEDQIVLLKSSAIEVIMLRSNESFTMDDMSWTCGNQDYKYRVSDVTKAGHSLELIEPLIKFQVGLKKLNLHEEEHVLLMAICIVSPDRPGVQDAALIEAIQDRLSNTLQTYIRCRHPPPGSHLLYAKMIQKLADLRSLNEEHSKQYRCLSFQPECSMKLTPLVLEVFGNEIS
How it was run: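 VDR-bla cells, 2,000/well; 4 h preincubation 37C; cpd (DMSO) 16 h; LiveBLAzer B/G substrate 2 h RT; fluorescence intensity read.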

[19] = target: Vitamin D3 receptor (Homo sapiens) (UniProt P11473); assay: qHTS assay to identify small molecule antagonists of the vitamin D receptor (VDR) signaling pathway (AID 743223; active = well fitted inhibition curve with a large enough effect in the signal ratio in the repeat runs, not every such curve was filed as active; the % refers to the signal ratio)
How it was run: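 VDR-bla cells were treated with compound plus 3 nM final 1alpha,25-dihydroxyvitamin D3 for 16 h at 37C. Beta-lactamase reporter read by B/G FRET substrate fluorescence after 2 h at room temperature. qHTS format.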

SMILES | outcome [1] | Potency [2] | Potency [3] | outcome [4] | Potency [5] | Potency [6] | Potency [7] | outcome [8] | Potency [9] | Potency [10] | Potency [11] | Potency [12] | Potency [13] | outcome [14] | Potency [15] | Potency [16] | Potency [17] | outcome [18] | outcome [19]
COC(=O)C(Cl)C(=O)OC | inactive | inactive | inactive | inactive | inactive | inactive | inactive | inactive | inactive | inactive | inactive | inactive | inactive | inactive | – | – | – | – | –
O=C(O)C(F)(F)C(F)(F)C(F)(F)C(F)(F)C(F)(F)C(F)(F)C(F)(F)C(F)(F)C(F)(F)C(F)(F)F | – | inactive | – | inactive | inactive | inactive | inactive | inactive | inactive | inactive | inactive | inactive | inactive | inactive | inactive | inactive | inactive | inactive | –
ClC=C(Cl)Cl | – | inactive | inactive | inactive | inactive | inactive | inactive | inactive | inactive | inactive | inactive | inactive | inactive | inactive | – | inactive | – | – | –
O=C(O)c1ccccc1C(=O)Nc1cccc2ccccc12 | inactive | inactive | inactive | inactive | inactive | inactive | inactive | inactive | inactive | inactive | inactive | inactive | inactive | – | inactive | inactive | inactive | inactive | inactive
O=C(NCc1cccnc1)Nc1ccc([N+](=O)[O-])cc1 | – | inactive | – | – | inactive | inactive | – | inactive | inactive | inactive | inactive | inactive | inactive | inactive | inactive | – | inactive | – | –
CC(O)(CS(=O)(=O)c1ccc(F)cc1)C(=O)Nc1ccc(C#N)c(C(F)(F)F)c1 (configuration not stated) | inactive | – | inactive | – | inactive | inactive | – | inactive | inactive | inactive | inactive | 25.2 µM (active) | inactive | inactive | – | – | inactive | inactive | inactive
CN1[C@@H]2CC[C@H]1CC(OC(=O)c1cc(Cl)cc(Cl)c1)C2 (some centres not stated) | inactive | – | inactive | – | – | inactive | inactive | inactive | inactive | inactive | inactive | – | inactive | inactive | inactive | – | – | – | –
COC(=O)C(C)N(C(=O)Cc1ccccc1)c1c(C)cccc1C (configuration not stated) | – | inactive | inactive | – | inactive | inactive | inactive | inactive | inactive | inactive | inactive | – | inactive | inactive | inactive | – | inactive | – | inactive
CCOP(=S)(OCC)SCSCC | inactive | inactive | inactive | inactive | – | inactive | inactive | inactive | inactive | inactive | inactive | – | inactive | inactive | inactive | inactive | inactive | inactive | –
CNC(C)Cc1ccccc1OC (configuration not stated) | inactive | inactive | inactive | – | inactive | inactive | inactive | inactive | inactive | inactive | inactive | inactive | inactive | inactive | inactive | – | – | inactive | inactive
CN1C(=O)NC(=O)C(C)(C2=CCCCC2)C1=O (configuration not stated) | inactive | inactive | inactive | – | inactive | inactive | inactive | inactive | inactive | inactive | inactive | inactive | inactive | inactive | inactive | – | inactive | – | –
CCOc1ccc(C(C)(C)COCc2cccc(Oc3ccccc3)c2)cc1 | – | inactive | inactive | inactive | inactive | inactive | inactive | inactive | inactive | inactive | inactive | inactive | inactive | inactive | – | inactive | inactive | – | –
CC1Sc2c(C(=O)O)c(=O)c3cc(F)c(N4CCNCC4)cc3n21 (configuration not stated) | inactive | inactive | inactive | inactive | inactive | inactive | inactive | inactive | inactive | inactive | inactive | inactive | inactive | inactive | – | inactive | inactive | – | –
O=NN1CCCCCC1 | – | inactive | – | inactive | – | inactive | inactive | inactive | inactive | inactive | inactive | inactive | inactive | inactive | inactive | inactive | inactive | inactive | –
CCOP(=S)(OCC)Oc1nc(Cl)c(Cl)cc1Cl | inactive | inactive | inactive | inactive | inactive | inactive | inactive | inactive | inactive | inactive | inactive | 27.4 µM (active) and inactive | inactive | – | inactive | inactive | inactive | inactive | –
O=C1C(Cl)C(CCl)CN1c1cccc(C(F)(F)F)c1 (configuration not stated) | – | inactive | inactive | – | inactive | inactive | inactive | inactive | inactive | inactive | inactive | – | inactive | inactive | inactive | – | inactive | inactive | –
CS/C(C)=N/OC(=O)N(C)SN(C)C(=O)O/N=C(\C)SC | inactive | inactive | – | inactive | inactive | inactive | inactive | inactive | inactive | inactive | 43.3 µM (active) | 38.6 µM (active) | inactive | – | – | inactive | inactive | – | –
[O-][Cl+]O | inactive | inactive | inactive | – | inactive | inactive | inactive | inactive | inactive | inactive | inactive | inactive | inactive | inactive | inactive | – | inactive | – | –
Clc1cc(C(Cl)(Cl)Cl)cnc1Cl | – | inactive | inactive | inactive | – | inactive | inactive | inactive | inactive | 11 µM (active) | inactive | inactive | inactive | inactive | inactive | inactive | inactive | inactive | –
Cc1ccccc1CCl | inactive | inactive | inactive | – | inactive | inactive | inactive | inactive | inactive | inactive | inactive | inactive | – | inactive | inactive | – | inactive | inactive | –
